In the supplement of paper PMC6555819 one finds PBM binding z-score data, which are given here for 39 sequences.

The test system of the first test is RXRa DBDmut IVT, anti-RXR (DBD mutation: RXRa K156A/R161A, NR concentration 90 nM). Nature of the test: PBM binding z-score (relative to random genomic background probes); higher = stronger binding; sequences stand for … in GC…GCGATTGACAGCGTAGAATGAAGG
The essentials:
(§1)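 Custom Agilent 4×180K protein-binding microarrays carried double-stranded probes, each with a 34-nt variable region. These regions held direct-repeat seeds, single-nucleotide variants, half-site ablations and random human genomic background sequences. Ligand-free nuclear receptor dimers were incubated on the arrays for 1 h, antibodies against each partner (one per run) detected binding, and scanned fluorescence was regression-normalized. Binding z-scores take the random background probes as reference.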
Regarding CTATGTAGGTTAAGCGGGTCATTCAGTTTGAAAG, the PBM binding z-score was 1.29.

In turn, TAGCCTCGGTCATTCAGGGGCCAGTATAGAAAGC showed a PBM binding z-score of -0.617.

The sequence AGTCAAAGTTCTTCTAGGTAACGTAAGATATGCT came in with a PBM binding z-score of 1.41.

As for CTCGAAAGGTCGAGCTCAGGTGAGTATACCAAAC, the PBM binding z-score turned out to be 1.39.

Consider CAAACTAGGTCACCGTAAGGTCAAAGTCCGCATG, for which the PBM binding z-score is 2.47.

The sequence CGTCCAAGGTCAATGTTAGGTCAGTGAAAGCATT registered a PBM binding z-score of 3.6.

For CCGAGTAGGTTACGAGGGGGAATTCAGTGCGAAT, the PBM binding z-score was 0.572.

In turn, CCGACGGGGGCAGAAAGGTTACCATACCATCCGG yielded a PBM binding z-score of 1.16.

Sequence CGTCAAAGTTCAAGGTAAAGTAACAGAAAGCAGC came in with a PBM binding z-score of 4.04.

Consider CCTACTGGGCCATTCAGAGGTCATCGATCATATG, for which the PBM binding z-score stood at 0.733.

CGTCGAAGGTCAATGCTAGGTCAGTGAAAGCATT showed a PBM binding z-score of 2.5.

Take CCGAGTAGGTTACGAGGGGGCATTCATTGCGAAT: the PBM binding z-score turned out to be 1.21.

In turn, CAAAGTAGGTCACCGGAAGGTCAAAGTCCGCATG returned a PBM binding z-score of 1.72.

For TCGAGTAGGTTACGGGGTCATTCAGGGATGAAGA, the PBM binding z-score worked out at 2.36.

As for CGAACTATGTCACCAGGACAGTGAAGAGGTTGGA, the PBM binding z-score is -0.0649.

In the case of CTATCTAGGTTAAGGGGGTCATTCAGTTTGAAAG, the PBM binding z-score is 2.55.

TTACCAAGGTGAAAGGTCGTTGAGGCACGCCTTG came in with a PBM binding z-score of 0.589.

The sequence TCGAGTAGGTTATGGGGGCATTCAGGGATGAAGA gave a PBM binding z-score of 1.84.

Sequence CGAACTAGGTCACCAGGACAATGAAGAGGTTGGA yielded a PBM binding z-score of 1.58.

CGAACTAGGTCACCAGGACACTGAAGAGGTTGGA had a PBM binding z-score of 1.56.

With CGGACTGGGGCAAAGGTTACCATACTCAGTACGA, the PBM binding z-score stood at 0.0322.

The sequence TCGAGTAGGGTACGGGGGCATTCAGGGATGAAGA gave a PBM binding z-score of 2.6.

CCTAGTTGGTCAAGGTAACACACGCTATAGGTAC: the PBM binding z-score was determined as 0.599.

Sequence CGAACTAGGACAAAGGACAGTGAAAGGCGACGTA registered a PBM binding z-score of -0.1.

In turn, CGAACTACGTCACCAGGACAGTGAAGAGGTTGGA had a PBM binding z-score of -0.206.

As for CCTACTGGGCCATTAAGAGGTCATTGATCATATG, the PBM binding z-score was found to be 1.02.

ATATGTAGGTTAGCGGGGGTCATTCAGACTAGGC: the PBM binding z-score came to 2.7.

The sequence CCGAGTAGGTTACGAGGGGGCGTTCAGTGCGAAT displayed a PBM binding z-score of 1.17.

Take CCGAGTAGGTTACGAGGCGGCATTCAGTGCGAAT: the PBM binding z-score stood at 0.159.

ATCTCTAGGTAAAGTTCAGCGAAAGATCGATAGA had a PBM binding z-score of 1.25.

CTCGAAAGGTCGTGCTTAGGTGAGTATACCAAAC yielded a PBM binding z-score of 2.24.

Take TCTCGGAGGACACGAAAGGGCAGAGCTCGACATC: the PBM binding z-score worked out at 0.584.

Regarding CTATGTAGGTTAAGGGGGTCATTGAGTTTGAAAG, the PBM binding z-score was 2.81.

With TATACTGGGTCAAAGGCCAGAGTACGAATGTCGA, the PBM binding z-score stood at 0.958.

Sequence CCCAGTAGGTTACGAGGGGGCATTCAGTGCGAAT came in with a PBM binding z-score of 0.746.

Consider ATCTCTAGGTTAAAGTTCAGTGAATCCCGAGGAT, for which the PBM binding z-score was 1.18.

The sequence CGAACTAGGTCACCAGGACAGTGAGGAGGTTGGA yielded a PBM binding z-score of 1.05.

In the case of ATGTGTAGGTTAGGGTCATTCAGAAAGTAGGGAA, the PBM binding z-score stood at 2.52.

Take CGATCTAGGTCAAAGGACAGTGAAAGGCGACGTA: the PBM binding z-score came to 1.7.

The test system of a further test is RXRa homodimer (NR concentration 180 nM). Described as above. The essentials: as §1
Consider CTATGTAGGTTAAGCGGGTCATTCAGTTTGAAAG, for which the PBM binding z-score was 3.17.

In turn, TAGCCTCGGTCATTCAGGGGCCAGTATAGAAAGC gave a PBM binding z-score of 0.151.

With AGTCAAAGTTCTTCTAGGTAACGTAAGATATGCT, the PBM binding z-score was -0.133.

The sequence CTCGAAAGGTCGAGCTCAGGTGAGTATACCAAAC registered a PBM binding z-score of 4.04.

The sequence CAAACTAGGTCACCGTAAGGTCAAAGTCCGCATG showed a PBM binding z-score of 6.67.

In turn, CGTCCAAGGTCAATGTTAGGTCAGTGAAAGCATT returned a PBM binding z-score of 5.27.

CCGAGTAGGTTACGAGGGGGAATTCAGTGCGAAT yielded a PBM binding z-score of 1.09.

On to CCGACGGGGGCAGAAAGGTTACCATACCATCCGG, for which the PBM binding z-score amounted to 3.31.

CGTCAAAGTTCAAGGTAAAGTAACAGAAAGCAGC gave a PBM binding z-score of 4.17.

Consider CCTACTGGGCCATTCAGAGGTCATCGATCATATG, for which the PBM binding z-score came out at 4.44.

Turning to CGTCGAAGGTCAATGCTAGGTCAGTGAAAGCATT, the PBM binding z-score stood at 5.4.

The sequence CCGAGTAGGTTACGAGGGGGCATTCATTGCGAAT came in with a PBM binding z-score of 2.

For the sequence CAAAGTAGGTCACCGGAAGGTCAAAGTCCGCATG, the PBM binding z-score came to 7.28.

The sequence TCGAGTAGGTTACGGGGTCATTCAGGGATGAAGA had a PBM binding z-score of 7.78.

In the case of CGAACTATGTCACCAGGACAGTGAAGAGGTTGGA, the PBM binding z-score amounted to 0.602.

As for CTATCTAGGTTAAGGGGGTCATTCAGTTTGAAAG, the PBM binding z-score worked out at 5.74.

With TTACCAAGGTGAAAGGTCGTTGAGGCACGCCTTG, the PBM binding z-score is 6.39.

TCGAGTAGGTTATGGGGGCATTCAGGGATGAAGA returned a PBM binding z-score of 2.1.

The sequence CGAACTAGGTCACCAGGACAATGAAGAGGTTGGA showed a PBM binding z-score of 3.35.

CGAACTAGGTCACCAGGACACTGAAGAGGTTGGA gave a PBM binding z-score of 3.65.

CGGACTGGGGCAAAGGTTACCATACTCAGTACGA came in with a PBM binding z-score of 3.79.

As to TCGAGTAGGGTACGGGGGCATTCAGGGATGAAGA, the PBM binding z-score came out at 1.67.

As for CCTAGTTGGTCAAGGTAACACACGCTATAGGTAC, the PBM binding z-score was determined as 0.724.

Turning to CGAACTAGGACAAAGGACAGTGAAAGGCGACGTA, the PBM binding z-score was determined as 0.0792.

On to CGAACTACGTCACCAGGACAGTGAAGAGGTTGGA, for which the PBM binding z-score is 0.256.

CCTACTGGGCCATTAAGAGGTCATTGATCATATG had a PBM binding z-score of 3.74.

In the case of ATATGTAGGTTAGCGGGGGTCATTCAGACTAGGC, the PBM binding z-score was 6.22.

In the case of CCGAGTAGGTTACGAGGGGGCGTTCAGTGCGAAT, the PBM binding z-score is 1.42.

CCGAGTAGGTTACGAGGCGGCATTCAGTGCGAAT had a PBM binding z-score of 0.329.

As for ATCTCTAGGTAAAGTTCAGCGAAAGATCGATAGA, the PBM binding z-score came out at 1.9.

CTCGAAAGGTCGTGCTTAGGTGAGTATACCAAAC gave a PBM binding z-score of 4.91.

TCTCGGAGGACACGAAAGGGCAGAGCTCGACATC: the PBM binding z-score worked out at 0.474.

Sequence CTATGTAGGTTAAGGGGGTCATTGAGTTTGAAAG showed a PBM binding z-score of 5.76.

TATACTGGGTCAAAGGCCAGAGTACGAATGTCGA returned a PBM binding z-score of 3.99.

CCCAGTAGGTTACGAGGGGGCATTCAGTGCGAAT came in with a PBM binding z-score of 2.04.

Take ATCTCTAGGTTAAAGTTCAGTGAATCCCGAGGAT: the PBM binding z-score came to 4.46.

Turning to CGAACTAGGTCACCAGGACAGTGAGGAGGTTGGA, the PBM binding z-score turned out to be 3.49.

As for ATGTGTAGGTTAGGGTCATTCAGAAAGTAGGGAA, the PBM binding z-score stood at 5.52.

Consider CGATCTAGGTCAAAGGACAGTGAAAGGCGACGTA, for which the PBM binding z-score worked out at 2.76.
